The values that follow come from PubChem BioAssay (NCATS).

Structures are written as SMILES. Inconclusive results are not listed. Values without a mark were called inactive. The call rests on the fitted dose curve; in most records, active means well fitted curve in either direction with a large enough effect (not every such curve was filed as active); inconclusive means small, poorly fitted or top-dose-only effect, or another doubt; inactive means flat fitted curve, though single readings scatter.
On the % scale 0 is the no-effect control and ±100 the full control effect.

This test in a line: Stat Signaling Pathway (AID 446).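 Further: ME-180 cervical cancer cells given 40 pM IL-6 alongside compound; SIE-controlled beta-lactamase reporter measured as 460/530 nm FRET emission ratio.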 The settings on record: ME-180 (cervical carcinoma) SIE beta-lactamase reporter, IL-6 stimulated, 5 h; at 17.2 µM (top of the series) unless noted. The method, boiled down: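 Compound effects on IL-6-induced STAT reporter activity were measured in ME-180 cells. After overnight culture, cells were co-treated with 40 pM IL-6 for 5 hrs before beta-lactamase substrate loading at room temperature.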
For `COc1ccccc1C1/C(=C(/O)c2ccc(C)cc2)C(=O)C(=O)N1CCN1CCOCC1` (configuration not stated), the activity, negative = inhibition was 1.99%.
In the case of `CN1CCc2c(n(CC(O)CN3C(=O)c4ccccc4S3(=O)=O)c3ccccc23)C1=O` (configuration not stated) it was -6.51%.
In the case of `COc1ccc(CN(C)CCc2ccccn2)c(OC)c1OC` it was 11.1%; in that of `CCN(CC)S(=O)(=O)c1ccc2c(c1)c(C(=O)O)cn2C`, 1.11%; in that of `N#Cc1nc(-c2ccc(F)cc2)oc1N1CCCC1`, -3.18%.
As for `Cc1nc(SCC(=O)Nc2ccc3c(c2)OCO3)c(C#N)c2c1CCCC2`, the activity, negative = inhibition was -15.4%.
Under `CC1(C)Cc2ccccc2-c2c1c(=O)n(-c1ccccc1)c1nnnn21` stands 2.44%; under `O=C(Nc1ccccn1)c1ccc(=O)[nH]n1`, 1.32%.
Under `CCSc1nnc(NC(=O)NCC(F)(F)F)s1` stands 16.4%; under `CCOc1ccc2nc(NC(NC(C)=O)(C(=O)OC)C(F)(F)F)sc2c1` (configuration not stated), -4.87%; under `CCSc1nc(N)c2c3c(sc2n1)CCC3`, -3.03%.
Under `COc1ccccc1C1(CC(=O)N2CCOCC2)CCOC(C(C)C)C1` (configuration not stated) stands -0.0907%; under `O=CNC(=O)c1ccccc1C(=O)O`, 20.3%; under `CCOC(=O)c1c(C)n(C)c2ccc(OC)c(NC(=O)c3cccs3)c12`, -16.1%.
Take `CCOC(=O)c1ccc(NC(=O)COc2ccccc2OC)cc1`: the activity, negative = inhibition was 2.17%.
Regarding `CCCCn1c2nc3ccccc3nc2c2c(=O)n(CC(C)C)cnc21`, the activity, negative = inhibition was -6.11%.
Turning to `CCCSc1nc(C)c(CC(=O)OCC)c(=O)[nH]1`, the activity, negative = inhibition is -2.57%.
